Source: PubChem (National Center for Advancing Translational Sciences (NCATS))
TDP1 cell noCPT – qHTS for Inhibitors of human tyrosyl-DNA phosphodiesterase 1 (TDP1): qHTS in cells in absence of CPT. 420,000 tested, 15% active. Potency, µM (top dose mostly 46.2 µM), hits mostly inhibitors. DT40 Tdp1-/- hTDP1 cells, no CPT, ATP luminescence, 48 h; also: nearly all actives have a fitted effect of over 55% in size
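Chicken DT40 Tdp1-/- cells complemented with human TDP1, screened without camptothecin (DMSO vehicle only), 400 cells/well. Compounds pin-transferred, cells incubated at 37 °C for at least 48 hr. Growth read as ATP-dependent luminescence (CellTiter-Glo, 30 min at RT).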
HT1080 IDH1KD tx – kills HT-1080 cells with IDH1 knockdown; HT-1080 IDH1 knockdown viability, ATP luminescence, 48 h; 360,000 tested, 2% active; Potency, µM (highest dose often 46.1 µM), most hits filed as cytotoxic
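Luminescent ATP read-out (CellTiter-Glo, 10 min at room temperature) after 48 h compound exposure at 37 °C gave viability of IDH1-knockdown HT-1080 cells. Activity was normalised to DMSO and cell-free wells, then fitted as concentration-response curves.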
HT1080-NT tox – kills 2HG-producing HT-1080-NT fibrosarcoma cells. HT-1080-NT fibrosarcoma viability, CellTiter-Glo ATP luminescence, 48 h. Potency, µM (doses to about 46.1 µM), hits mostly cytotoxic. 360,000 tested, 1.6% active. AID 686970;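 also: NT is the 2HG producing partner of a matched IDH1 knockdown line; nearly all actives have a fitted effect of over 55% in size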
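Toxicity toward the 2HG-producing NT line was scored as %Activity, normalised to DMSO and no-cell wells, from CellTiter-Glo luminescence after 48 hours' treatment.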
DT40 TDP1 CPT – DT40-hTDP1 cell growth loss with CPT. chicken DT40 Tdp1-/-;hTDP1 cells + 20 nM CPT, ATP luminescence, 48 h. Potency, µM (highest dose often 46.2 µM), actives largely listed as inhibitors. 420,000 tested, 12% active. AID 686979; also: nearly all actives have a fitted effect of over 55% in size
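Cell growth measured by CellTiter-Glo luminescence after a minimum 48 h, 37 C compound exposure with 20 nM CPT in Tdp1-knockout DT40 cells stably expressing hTDP1, seeded 400/well; qHTS titration format.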
IL1B secr inh – inflammasome signaling inhibition, IL-1 beta readout. 360,000 tested, 4.7% active. activity change, % at 57.5 µM. THP-1 LPS/ATP IL-1B secretion, AlphaLISA, 16 h; active compounds read low; in the data active = activity change below about -50%; inconclusive = mostly about -30% to -49%
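Secreted IL-1B measured by AlphaLISA bead assay after 16 h compound exposure of THP-1 cells; compounds (final up to 57.5 uM) added 1 h before LPS (250 ng/mL) and ATP (1.25 mM) stimulation; lower signal means less secretion.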
Of the large screens only hits and unclear results are named; the others gave an inactive call. Compounds with a hit are over-represented: about 19% of the library has one in this group of screens. Unless noted, calls follow the shape of the dose curve; as a rule, active = well fitted curve in the direction sought with a large enough effect; inconclusive = small, poorly fitted or top-dose-only effect, or another doubt; inactive = no such curve, though single readings can be large; an effect the other way counts as inactive or inconclusive.

C[C@@H]1CCC2[C@](C)(CO)C(O)CC[C@@]2(C)[C@@]12CC[C@](CO)(CCO)O2 (some centres undefined)	none (no result: HT1080 IDH1KD tx, HT1080-NT tox, IL1B secr inh)
OCCC1CN(Cc2cnc(-c3ccccc3)s2)CCN1C1CCCCC1 (centres undefined)	TDP1 cell noCPT inconclusive
O=C(Cn1c(-c2ccccc2)noc1=O)N1CCC(Cc2ccccc2)CC1	TDP1 cell noCPT inconclusive, DT40 TDP1 CPT inconclusive
O=C(COc1cccc2cccnc12)N/N=C/c1cccn1-c1ccc(F)cc1	TDP1 cell noCPT inconclusive, DT40 TDP1 CPT inconclusive, IL1B secr inh -88.9
CC(C)C[C@H]1CNC(=S)N1C[C@H]1CCCN1C[C@H](CC(C)C)N1C[C@H](Cc2ccc(O)cc2)N(CC2CCCCC2)C1=S	TDP1 cell noCPT 13µM, HT1080 IDH1KD tx 21µM, HT1080-NT tox 18µM, DT40 TDP1 CPT 10µM, IL1B secr inh -62
CCC(C)(CCNC(=O)Cc1ccccc1)c1ccccc1OC (centres undefined)	TDP1 cell noCPT inconclusive, DT40 TDP1 CPT 23.1µM, IL1B secr inh inconclusive
Cc1cc(C)cc(NS(=O)(=O)c2ccc3[nH]cc(C(=O)NC4CCCCC4)c(=O)c3c2)c1	TDP1 cell noCPT 16µM, DT40 TDP1 CPT 23µM (no result: HT1080 IDH1KD tx, HT1080-NT tox, IL1B secr inh)
CC(=O)c1c(C)[nH]c(C(=O)COc2ccc(C#N)cc2)c1C	TDP1 cell noCPT inconclusive, DT40 TDP1 CPT inconclusive
CCOc1ccc(CN(CC)C(=O)Cc2c[nH]c3ccccc23)cc1OC	TDP1 cell noCPT 15µM, DT40 TDP1 CPT inconclusive
Cc1cccc(C(=O)Nc2sc3c(c2C(=O)O)CCCC3)c1	TDP1 cell noCPT inconclusive, HT1080-NT tox inconclusive, DT40 TDP1 CPT 16.4µM
COc1ccc(S(=O)(=O)N2CCOCC2)cc1NC(=O)/C=C/c1ccccc1	IL1B secr inh -52
O=c1cc(CN2CCN(Cc3ccccc3)CC2)c2cc(O)ccc2o1	TDP1 cell noCPT inconclusive, DT40 TDP1 CPT inconclusive
O=C(N/N=C\c1c(O)ccc2ccccc12)c1ccc(O)cc1	TDP1 cell noCPT 6.5µM, HT1080 IDH1KD tx inconclusive, HT1080-NT tox inconclusive, DT40 TDP1 CPT inconclusive
FC(F)(F)c1ccccc1-c1cncnc1NCc1cccnc1	none (no result: HT1080 IDH1KD tx, HT1080-NT tox, IL1B secr inh)
OC(COC(c1ccccc1)c1ccccc1)CN1CCN(c2cccc(Cl)c2)CC1 (centres undefined)	TDP1 cell noCPT inconclusive, HT1080 IDH1KD tx inconclusive, DT40 TDP1 CPT 21µM, IL1B secr inh inconclusive
CCCCC(O)(CCCC)C(=O)NN(C(=O)OCC)c1ccccc1	TDP1 cell noCPT inconclusive, DT40 TDP1 CPT inconclusive
CN(CC(=O)Nc1cccc(F)c1)C(=O)CCCc1cccs1	none
COC(=O)c1ccc2c(=O)[nH]c(CCl)nc2c1	TDP1 cell noCPT 15µM, HT1080 IDH1KD tx inconclusive, DT40 TDP1 CPT 12µM, IL1B secr inh -97
CCN1CCCC1CNC(=O)c1cnn(-c2nccc(-c3cc(OC)ccc3OC)n2)c1C (centres undefined)	none (no result: HT1080 IDH1KD tx, HT1080-NT tox, IL1B secr inh)
C[C@]12c3[nH]c4ccc(Cl)cc4c3CCN1C(=O)[C@@H](CC(=O)NCCN1CCOCC1)C[C@@H]2C(=O)N1CCCCC1	TDP1 cell noCPT 16µM, HT1080 IDH1KD tx inconclusive, DT40 TDP1 CPT inconclusive
COc1cccc(C(=O)NNC(=O)c2ccc3ccccc3c2O)c1	TDP1 cell noCPT 9.2µM, DT40 TDP1 CPT inconclusive
CC1CCCCN1C(=O)Cn1cnc2cc([N+](=O)[O-])ccc2c1=O (centres undefined)	TDP1 cell noCPT 18µM, DT40 TDP1 CPT 15µM
COc1ccc(N2CSC(=S)N(c3ccc(OC)cc3)C2)cc1	TDP1 cell noCPT 15µM, HT1080 IDH1KD tx inconclusive, DT40 TDP1 CPT 16µM
CCOC(=O)N1CCN(C(=O)c2cn(CC)c3ccc(S(=O)(=O)N4CCOCC4)cc3c2=O)CC1	none
O=c1c(-c2c(O)cc(O)c3c2O[C@H](c2ccc(O)cc2)CC3)c(-c2ccc(O)cc2)oc2cc(O)cc(O)c12	TDP1 cell noCPT 5.2µM, DT40 TDP1 CPT inconclusive
CC(C)C(=O)NC(=S)Nc1ccc(S(=O)(=O)Nc2ccccc2)cc1	none
Cc1cn(CC(=O)NCCCN2CCCC2=O)c(=O)[nH]c1=O	none
OCCCc1cn(Cc2ccccc2)c2ccccc12	none
CCOc1ccc(-c2ncnn2-c2sc3c(c2C#N)CCCCC3)cc1	TDP1 cell noCPT inconclusive (no result: HT1080 IDH1KD tx, HT1080-NT tox, IL1B secr inh)
CCN(C(=O)COC(=O)c1ccccc1NCCO)C1CCS(=O)(=O)C1 (centres undefined)	none
CCOc1ccc(NC(=O)C2CSC(c3ccncc3)=N2)cc1 (centres undefined)	TDP1 cell noCPT inconclusive, DT40 TDP1 CPT 23.1µM
Cc1ccc(NC(=S)NCc2ccccn2)cc1	none
COc1cccc(-c2nc(CS(=O)(=O)CC(=O)Nc3ccc(C(C)=O)cc3)c(C)o2)c1	TDP1 cell noCPT inconclusive, DT40 TDP1 CPT inconclusive
COc1ccc(CNC(=O)COC(=O)c2c(NC(C)=O)sc(C)c2C)cc1	DT40 TDP1 CPT inconclusive
C=CCn1c(SC(C)C(N)=O)nc2sc(CC)cc2c1=O (centres undefined)	TDP1 cell noCPT inconclusive
CCN(c1nc(N)c(C(=O)N=C(N)N)nc1Cl)C(C)C	TDP1 cell noCPT 7.3µM, HT1080 IDH1KD tx inconclusive, DT40 TDP1 CPT 21µM
COc1ccc([C@H]2C[C@H](n3cc(C4CC4)nn3)[C@@H](O)CN2CC2CCCCC2)cc1	TDP1 cell noCPT 16µM, HT1080 IDH1KD tx inconclusive, HT1080-NT tox inconclusive, DT40 TDP1 CPT inconclusive
CN1CCN(C2Cc3cc(Cl)ccc3Sc3cc(F)ccc32)CC1 (centres undefined)	TDP1 cell noCPT inconclusive, HT1080 IDH1KD tx inconclusive, HT1080-NT tox inconclusive, DT40 TDP1 CPT inconclusive, IL1B secr inh -94
COC(=O)N/N=C/c1cn(Cc2ccccc2F)c2ccccc12	TDP1 cell noCPT inconclusive, IL1B secr inh -75
COc1ccccc1NC(=O)N1CCCC(CNC(=O)c2ccccc2Cl)C1 (centres undefined)	none
Cc1cccc(CNc2ncnc3ccc(-c4ccccc4C#N)cc23)c1	none (no result: HT1080 IDH1KD tx, HT1080-NT tox, IL1B secr inh)
N#Cc1cc(C(=O)c2cc(F)ccc2O)cn(-c2nccs2)c1=O	TDP1 cell noCPT inconclusive
O=C(NNC(=O)c1ccccc1Br)c1cnccn1	TDP1 cell noCPT inconclusive, HT1080 IDH1KD tx inconclusive, DT40 TDP1 CPT 18µM
